Reference: PubChem BioAssay AID1030 (National Center for Advancing Translational Sciences (NCATS), 2008)
The campaign covered roughly 220,000 compounds. About 16,000 (7.3%) were called active. Another 25% or so got no clear call; they are omitted. The full list was thinned out, with actives kept by preference. Unmarked numbers belong to inactive results. Calls follow the shape of the dose curve; as a rule, active = well fitted inhibition curve with a large enough effect (not every such curve was filed as active); inconclusive = small, poorly fitted or top-dose-only effect, or another doubt; inactive = no such curve, though single readings can be large or run the other way.

Molecular target: Aldehyde dehydrogenase 1A1 (Homo sapiens) (UniProt P00352)
Assay: qHTS Assay for Inhibitors of Aldehyde Dehydrogenase 1 (ALDH1A1);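 as to activity, negative = inhibition: plate controls were no enzyme wells and a reference inhibitor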
Conditions: Purified ALDH1A1, NADH fluorescence, propionaldehyde substrate; series mostly up to 75.3 µM; activity, negative = inhibition: at the top concentration
Potency is read from the fitted curve at half-maximal effect.

Sequence of Aldehyde dehydrogenase 1A1 (Homo sapiens) (P00352 whole entry, looked up): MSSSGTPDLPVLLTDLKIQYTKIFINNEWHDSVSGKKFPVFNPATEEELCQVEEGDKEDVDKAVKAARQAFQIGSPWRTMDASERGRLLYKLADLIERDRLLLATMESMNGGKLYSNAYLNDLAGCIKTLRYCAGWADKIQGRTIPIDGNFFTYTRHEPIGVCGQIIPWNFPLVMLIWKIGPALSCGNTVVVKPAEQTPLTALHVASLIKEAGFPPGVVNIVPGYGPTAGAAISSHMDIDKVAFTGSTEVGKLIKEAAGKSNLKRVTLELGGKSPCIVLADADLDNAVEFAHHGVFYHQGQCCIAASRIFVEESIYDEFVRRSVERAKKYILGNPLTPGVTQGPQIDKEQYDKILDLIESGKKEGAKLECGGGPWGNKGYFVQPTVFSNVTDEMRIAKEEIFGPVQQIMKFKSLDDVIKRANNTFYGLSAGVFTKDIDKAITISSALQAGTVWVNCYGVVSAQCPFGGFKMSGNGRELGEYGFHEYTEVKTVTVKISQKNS

SMILES | activity, negative = inhibition | Potency
COc1ccc(OC)c(/C=N/NC(=O)CSc2nnc(C)n2-c2ccccc2)c1 | -10.8% | –
COc1ccc(N2CCN(CCCNC(=O)C3CCN(S(=O)(=O)N4CCOCC4)CC3)CC2)cc1 | 6.15% | –
N=c1c2c3c(sc2nc2n1CCCCC2)CCCC3 | 1.81% | –
CCc1c(SCCC(=O)O)nc2ccccc2c1C | -7.58% | –
Fc1cccc(Cc2noc(CN3CCN(c4cnccn4)CC3)n2)c1 | -4.08% | –
Cc1ccc(S(=O)(=O)NC2(C(F)(F)F)NC(=O)N(CCc3ccccc3)C2=O)cc1 (stereo not drawn) | 11.8% | –
CCOc1ccccc1/C=c1\sc2nc(-c3ccco3)nn2c1=O | – | 28.2 µM (active)
Cc1ccc(S(=O)(=O)N(C)CC(=O)N2CCc3ccccc32)cc1 | -14.1% | –
CCOC(=O)c1ccc(Nc2cc(C)nc3nc(C)nn23)cc1 | -2.8% | –
Cc1ccccc1CN(c1ccc(C(=O)NCC2CCCO2)cc1)S(C)(=O)=O (stereo not drawn) | 10.6% | –
N=C(N)SCc1cccc2ccccc12 | 6.99% | –
CSCC(NS(=O)(=O)c1ccc(C)cc1)C(=O)O (stereo not drawn) | 0.012% | –
Cc1nn(C)c(C)c1CN(C(=O)CCc1nnc(Cc2c[nH]c3ccccc23)o1)C(C)C | 17% | –
Cc1ccc(NC(=O)c2cccnc2C(=O)Nc2ccc(C)cc2)cc1 | -3.95% | –
Cc1ccc(-n2ncc3c(=O)n(-c4ccc(C)c(C)c4)c(-c4ccco4)nc32)cc1 | – | 25.1 µM (active)
CCOC(=O)C1Sc2[nH]c(=O)sc2C(c2ccc(Cl)cc2)C1C(=O)OCC (stereo not drawn) | – | 11.2 µM (active)
NNC(=O)C1CCCn2c1nc1sc3c(c1c2=O)CCCC3 (stereo not drawn) | – | 12.6 µM (active)
O=C(CSc1ccc([N+](=O)[O-])cn1)Nc1ccc(N2CCOCC2)c(Cl)c1 | – | 22.4 µM (active)
COC(=O)c1ccc(N(CC(=O)NC2CCCC2)C(=O)CNC(=O)c2ccco2)cc1 | 2.08% | –
CC(C)C(C)(C#N)NC(=O)CSc1nncn1-c1ccccc1 (stereo not drawn) | 2.04% | –
CCCCn1c(=S)[nH]c2ccccc2c1=O | -7.63% | –
CC(C)NC(=S)NN=C1CCCCCCCCCCC1 | -4.75% | –
COc1ccc(/C=N/NC(=O)C(C)N(c2ccc(OC)cc2)S(C)(=O)=O)cc1 (stereo not drawn) | 0.102% | –
CC(=O)N(CCCN(C)C)c1nc2ccc(C)cc2s1 | 9.7% | –
CCS(=O)(=O)c1ccc(C(=O)NC)c(Cl)c1Cl | -5.81% | –
COc1ccc(CCNC(=O)CN(c2ccccc2)S(C)(=O)=O)cc1 | 2.48% | –

SMILES | activity, negative = inhibition | Potency
CS(=O)(=O)N(CC(=O)NC1CCCC1)Cc1ccc(F)cc1 | 2.61% | –
CN1C(=O)CC(N2CCN(c3ccccn3)CC2)C1=O (stereo not drawn) | -14.7% | –
C=CCN(C(=O)c1cc(C)cc(C)c1)C1(C(=O)Nc2ccccc2)CCN(C(C)C)CC1 | 7.62% | –
COc1ccccc1-n1c(=S)[nH]c2c(sc(=S)n2-c2ccc(C)cc2C)c1=O | – | 8.91 µM (active)
Clc1ccc(CN2CCN(/N=C/c3cccnc3)CC2)cc1 | 5.02% | –
O=C(c1ccc(S(=O)(=O)N2CCOCC2)cc1)N1CCN(c2ccccc2)CC1 | 2.43% | –
Cn1c(-c2ccc(F)cc2)cnc1SCC(=O)NCc1ccco1 | – | 22.4 µM (active)
CCCCCCCCCCCCCCCCO | 13.4% | –
COc1ccc(C2OCC3(CO2)SC(=O)NC3=O)cc1OC (stereo not drawn) | 2.24% | –
Cc1ccccc1NC(=O)Cc1nnc(SCC(=O)N2CCN(c3ccccc3)CC2)n1C | 0.43% | –
OCCC1CN(Cc2cnc(-c3ccccc3)s2)CCN1CCc1ccccc1 (stereo not drawn) | -7.11% | –
CC(Oc1ccccc1)C(=O)NN1Cc2ccccc2C1=N (stereo not drawn) | -4.79% | –
COc1ccc(C(=O)Nc2ccc(N3CCC(C)CC3)cc2)cc1Br | 10.6% | –
CSc1cc(C)[nH]c(=O)n1 | 3.77% | –
Clc1ncn(CCOc2ccccc2)c1Cl | 3.6% | –
Cc1ccc(C)c(-n2ccnc2SCC(N)=O)c1 | 21.3% | –
Cc1ccccc1OCc1nnc(SCC(=O)N2c3ccccc3Sc3ccc(Cl)cc32)o1 | – | 10 µM (active)
CCOc1ccc(S(=O)(=O)NCC2CCCO2)cc1 (stereo not drawn) | -7.57% | –
CN1CCN(C(=O)N2c3ccccc3CCc3ccccc32)CC1 | -5.02% | –
COc1ccc(/C=C(\C#N)C(=O)ONC2=NCCCCC2)cc1 | – | 35.5 µM (active)
COc1cc(OC)c(C2=NOC(C(=O)Nc3c(C)n(C)n(-c4ccccc4)c3=O)C2)cc1Cl (stereo not drawn) | 5.57% | –
CCCCc1ccc(S(N)(=O)=O)cc1 | -5.42% | –
Cc1nnc(SCC(=O)N2CCc3ccccc32)n1-c1ccccc1 | 0.566% | –
CCC(=O)Nc1cccc(NC(=O)CSc2nnnn2C2CCCC2)c1 | – | 12.6 µM (active)
Cc1ccc(S(=O)(=O)N2CCN(C(=O)c3cccs3)CC2)cc1 | 8.32% | –
Cc1ccc(C2CCN(C(=S)Nc3cccc(Cl)c3)C2)cc1 (stereo not drawn) | -1.08% | –

SMILES | activity, negative = inhibition | Potency
Cc1ccc(-n2c(N)c(C(=O)N3CCOCC3)sc2=S)c(C)c1 | – | 10 µM (active)
Cc1cccc(C(=O)Nc2ccccc2C(=O)NCc2cccnc2)c1 | 3.55% | –
O=C(NNC(=S)NC1CCCCC1)c1ccccc1Cl | -0.63% | –
Cc1cc(C)cc(OCC(=O)O/N=C(\N)Cc2ccc([N+](=O)[O-])cc2)c1 | – | 10 µM (active)
O=C(c1ccco1)N1CCN(C(=O)C2c3ccccc3Oc3ccccc32)CC1 | – | 8.91 µM (active)
CC1CN(C2CCCCC2)c2nc3c(c(=O)n(C)c(=O)n3C)n2C1 (stereo not drawn) | -10.7% | –
Cc1cc(C)c2nc(-c3cccnc3)cc(C(=O)Nc3ccc(S(=O)(=O)Nc4onc(C)c4C)cc3)c2c1 | 23.6% | –
Cc1cccc(-n2c(C)cc(/C=N/NC(N)=S)c2C)c1 | – | 3.16 µM (active)
CSc1nnc(-c2ccc(C(F)(F)F)cn2)o1 | -8.87% | –
Cc1cccc(OC(=O)c2sc3ncn(C)c(=O)c3c2C)c1 | -9.06% | –
O=c1[nH]c(=S)[nH]c2[nH]c(=S)[nH]c12 | – | 10 µM (active)
O=C(NC(=S)Nc1cc(C(F)(F)F)ccc1N1CCOCC1)c1ccc(-c2cccc(Cl)c2)o1 | -8.4% | –
CC(C)(C)NC(=O)CN1CCC(NC(=O)C23CC4CC(CC(C4)C2)C3)CC1 | -3.43% | –
O=C(/C=C/c1ccc(Cl)cc1Cl)NCc1ccco1 | -14.2% | –
Cc1ccc(CN(C)CC(=O)Nc2cccc([N+](=O)[O-])c2)o1 | -12.7% | –
COc1ccc(C(=O)NNC(=O)c2cnccn2)cc1[N+](=O)[O-] | -11.7% | –
CCN(CC)c1ccc2cc(C(N)=O)/c(=N\NC(=O)c3ccncc3)oc2c1 | -10.6% | –
O=C(NNS(=O)(=O)c1ccc(Cl)cc1)C1CCN(Cc2ccccc2)CC1 | – | 22.4 µM (active)
COc1cc(NC(=O)COc2ccccc2Cl)ccc1NC(=O)C(C)C | 10.8% | –
CCOC(=O)C1=C(C)NC(C)=C(C(=O)OCC)C1c1ccccn1 | -5.2% | –
COc1ccccc1CNS(=O)(=O)c1ccc(C)cc1 | 2.08% | –
O=C(CC1SCCNC1=O)Nc1ccc(Cl)c(Cl)c1 (stereo not drawn) | -1.94% | –
O=S(=O)(c1ccccc1)c1nc(-c2ccccc2F)oc1NCc1cccnc1 | -11.8% | –
COC(=O)CN(C(=S)Nc1ccc(Cl)cc1)C1CC(=O)N(c2ccc(OC)cc2)C1=O (stereo not drawn) | 14.5% | –
CC(Sc1nnnn1C1CCCCC1)C(=O)O (stereo not drawn) | – | inactive
O=c1[nH]n2c(=O)c3c([nH]c2c1N=Nc1ccccc1)CCC3 | -7.15% | –

SMILES | activity, negative = inhibition | Potency
O=C1C=C(c2ccccc2)CCC1 | 12.6% | –
C=CC1=C2C=C(C3CC3)N(C(CO)CO)C=C2C(=O)C(C)(OC(=O)c2ccco2)C1=O (stereo not drawn) | -4.41% [at 13.5 µM] | –
COc1cc(C(=O)NC(=S)NCc2ccco2)cc(OC)c1OC | – | 5.01 µM (active)
COC(=O)C(C)NC(=O)COc1ccc2ccccc2c1 (stereo not drawn) | 1.95% | –
O=C(Nc1cccc(CCc2ccccn2)c1)c1ccc(Cl)cc1 | -0.24% | –
C=CCn1cc(C(=O)NCc2ccc(Cl)cc2)c(=O)c2cc(S(=O)(=O)N(CC)CC)ccc21 | -2.01% | –
CN(C)/C=C(/C(=O)c1ccccc1)S(=O)(=O)c1ccc(Cl)cc1 | -1.39% | –
Cc1ccc(Cl)c(NC(=O)CN2CCN(C=O)CC2)c1 | 6.92% | –
O=c1[nH]c2cccnc2n(CCNc2ncc(C(F)(F)F)cc2Cl)c1=O | -4.57% | –
Cc1ccc(S(=O)(=O)N2CCN(CC(=O)N/N=C/c3ccc(Br)s3)CC2)cc1 | 0.942% | –
COc1ccc([N+](=O)[O-])cc1NC(=O)C(C)OC(=O)C1c2ccccc2Oc2ccccc21 (stereo not drawn) | 4.85% | –
COc1ccc([C@H]2[C@H](C(C)=O)N3N=Cc4ccccc4C3C23C(=O)OC(C)(C)OC3=O)cc1 (stereo partly drawn) | – | 10 µM (active)
CCc1cc2cc(OC)ccc2nc1SCC(=O)Nc1cc(OC)c(OC)cc1C(=O)O | -14.1% | –
OC1CSc2nc3ccccc3n2C1 (stereo not drawn) | 16.1% | –
Fc1cccc(CSc2nnc3ccc(-c4ccncc4)nn23)c1 | 4.55% | –
CC(=O)OC(COc1ccc(F)cc1)Cn1cnc2ccccc21 (stereo not drawn) | – | inactive
O=C1NC2(CCCCCC2)C(=O)N1CCS(=O)(=O)Oc1ccccc1 | -2.26% | –
COc1cc(CN(C)Cc2nc3cc(C(F)(F)F)ccc3c(=O)[nH]2)ccc1OC(F)F | 6.49% | –
C=CCN1C(=O)C(O)(CC(=O)c2ccc(Cl)cc2)c2ccccc21 (stereo not drawn) | – | 0.447 µM (active)
CCOC(=O)CNC(=O)N1c2ccccc2Sc2ccccc21 | 8.51% | –
CN(C)c1ccc(/C=C/C(=O)c2ccc(O)cc2)cc1[N+](=O)[O-] | – | 17.8 µM (active)
COc1ccc(-c2nc3c(c4c2C[C@H](c2ccccc2)OC4)CN(C(=O)c2cccnc2)CC3)c(C)c1 | – | 0.355 µM (active)
O=C(/C=C/c1ccc(Cl)cc1Cl)c1cccnc1 | – | 10 µM (active)
COc1cc(C(=O)N2C(=O)c3cccc(N)c3C2=O)cc(OC)c1OC | -4.58% | –
C=C(C)Cn1c(SCC(=O)NCc2ccco2)nc2sc3c(c2c1=O)CCC3 | – | 11.2 µM (active)
